Test results as given in the supplement of paper PMC11732987, “Enantioselective OTUD7B fragment discovery through chemoproteomics screening and high-throughput optimisation” (Communications Chemistry, 2025).

Assays:
Assay in all cases: log2 ratio of Biotin-Ahx-Ub-VS probe labelling (fragment/DMSO); higher = less target engagement (more negative = stronger competition), active = hit call of the paper (q ≤ 0.05, log2 ratio ≤ -1)
Conditions in all cases: compound concentration: 200 uM; treatment time: 3 h
USP34 = USP34 (UniProt Q70CQ2)
Chain of USP34 (Q70CQ2 whole entry, the tested form may be a part): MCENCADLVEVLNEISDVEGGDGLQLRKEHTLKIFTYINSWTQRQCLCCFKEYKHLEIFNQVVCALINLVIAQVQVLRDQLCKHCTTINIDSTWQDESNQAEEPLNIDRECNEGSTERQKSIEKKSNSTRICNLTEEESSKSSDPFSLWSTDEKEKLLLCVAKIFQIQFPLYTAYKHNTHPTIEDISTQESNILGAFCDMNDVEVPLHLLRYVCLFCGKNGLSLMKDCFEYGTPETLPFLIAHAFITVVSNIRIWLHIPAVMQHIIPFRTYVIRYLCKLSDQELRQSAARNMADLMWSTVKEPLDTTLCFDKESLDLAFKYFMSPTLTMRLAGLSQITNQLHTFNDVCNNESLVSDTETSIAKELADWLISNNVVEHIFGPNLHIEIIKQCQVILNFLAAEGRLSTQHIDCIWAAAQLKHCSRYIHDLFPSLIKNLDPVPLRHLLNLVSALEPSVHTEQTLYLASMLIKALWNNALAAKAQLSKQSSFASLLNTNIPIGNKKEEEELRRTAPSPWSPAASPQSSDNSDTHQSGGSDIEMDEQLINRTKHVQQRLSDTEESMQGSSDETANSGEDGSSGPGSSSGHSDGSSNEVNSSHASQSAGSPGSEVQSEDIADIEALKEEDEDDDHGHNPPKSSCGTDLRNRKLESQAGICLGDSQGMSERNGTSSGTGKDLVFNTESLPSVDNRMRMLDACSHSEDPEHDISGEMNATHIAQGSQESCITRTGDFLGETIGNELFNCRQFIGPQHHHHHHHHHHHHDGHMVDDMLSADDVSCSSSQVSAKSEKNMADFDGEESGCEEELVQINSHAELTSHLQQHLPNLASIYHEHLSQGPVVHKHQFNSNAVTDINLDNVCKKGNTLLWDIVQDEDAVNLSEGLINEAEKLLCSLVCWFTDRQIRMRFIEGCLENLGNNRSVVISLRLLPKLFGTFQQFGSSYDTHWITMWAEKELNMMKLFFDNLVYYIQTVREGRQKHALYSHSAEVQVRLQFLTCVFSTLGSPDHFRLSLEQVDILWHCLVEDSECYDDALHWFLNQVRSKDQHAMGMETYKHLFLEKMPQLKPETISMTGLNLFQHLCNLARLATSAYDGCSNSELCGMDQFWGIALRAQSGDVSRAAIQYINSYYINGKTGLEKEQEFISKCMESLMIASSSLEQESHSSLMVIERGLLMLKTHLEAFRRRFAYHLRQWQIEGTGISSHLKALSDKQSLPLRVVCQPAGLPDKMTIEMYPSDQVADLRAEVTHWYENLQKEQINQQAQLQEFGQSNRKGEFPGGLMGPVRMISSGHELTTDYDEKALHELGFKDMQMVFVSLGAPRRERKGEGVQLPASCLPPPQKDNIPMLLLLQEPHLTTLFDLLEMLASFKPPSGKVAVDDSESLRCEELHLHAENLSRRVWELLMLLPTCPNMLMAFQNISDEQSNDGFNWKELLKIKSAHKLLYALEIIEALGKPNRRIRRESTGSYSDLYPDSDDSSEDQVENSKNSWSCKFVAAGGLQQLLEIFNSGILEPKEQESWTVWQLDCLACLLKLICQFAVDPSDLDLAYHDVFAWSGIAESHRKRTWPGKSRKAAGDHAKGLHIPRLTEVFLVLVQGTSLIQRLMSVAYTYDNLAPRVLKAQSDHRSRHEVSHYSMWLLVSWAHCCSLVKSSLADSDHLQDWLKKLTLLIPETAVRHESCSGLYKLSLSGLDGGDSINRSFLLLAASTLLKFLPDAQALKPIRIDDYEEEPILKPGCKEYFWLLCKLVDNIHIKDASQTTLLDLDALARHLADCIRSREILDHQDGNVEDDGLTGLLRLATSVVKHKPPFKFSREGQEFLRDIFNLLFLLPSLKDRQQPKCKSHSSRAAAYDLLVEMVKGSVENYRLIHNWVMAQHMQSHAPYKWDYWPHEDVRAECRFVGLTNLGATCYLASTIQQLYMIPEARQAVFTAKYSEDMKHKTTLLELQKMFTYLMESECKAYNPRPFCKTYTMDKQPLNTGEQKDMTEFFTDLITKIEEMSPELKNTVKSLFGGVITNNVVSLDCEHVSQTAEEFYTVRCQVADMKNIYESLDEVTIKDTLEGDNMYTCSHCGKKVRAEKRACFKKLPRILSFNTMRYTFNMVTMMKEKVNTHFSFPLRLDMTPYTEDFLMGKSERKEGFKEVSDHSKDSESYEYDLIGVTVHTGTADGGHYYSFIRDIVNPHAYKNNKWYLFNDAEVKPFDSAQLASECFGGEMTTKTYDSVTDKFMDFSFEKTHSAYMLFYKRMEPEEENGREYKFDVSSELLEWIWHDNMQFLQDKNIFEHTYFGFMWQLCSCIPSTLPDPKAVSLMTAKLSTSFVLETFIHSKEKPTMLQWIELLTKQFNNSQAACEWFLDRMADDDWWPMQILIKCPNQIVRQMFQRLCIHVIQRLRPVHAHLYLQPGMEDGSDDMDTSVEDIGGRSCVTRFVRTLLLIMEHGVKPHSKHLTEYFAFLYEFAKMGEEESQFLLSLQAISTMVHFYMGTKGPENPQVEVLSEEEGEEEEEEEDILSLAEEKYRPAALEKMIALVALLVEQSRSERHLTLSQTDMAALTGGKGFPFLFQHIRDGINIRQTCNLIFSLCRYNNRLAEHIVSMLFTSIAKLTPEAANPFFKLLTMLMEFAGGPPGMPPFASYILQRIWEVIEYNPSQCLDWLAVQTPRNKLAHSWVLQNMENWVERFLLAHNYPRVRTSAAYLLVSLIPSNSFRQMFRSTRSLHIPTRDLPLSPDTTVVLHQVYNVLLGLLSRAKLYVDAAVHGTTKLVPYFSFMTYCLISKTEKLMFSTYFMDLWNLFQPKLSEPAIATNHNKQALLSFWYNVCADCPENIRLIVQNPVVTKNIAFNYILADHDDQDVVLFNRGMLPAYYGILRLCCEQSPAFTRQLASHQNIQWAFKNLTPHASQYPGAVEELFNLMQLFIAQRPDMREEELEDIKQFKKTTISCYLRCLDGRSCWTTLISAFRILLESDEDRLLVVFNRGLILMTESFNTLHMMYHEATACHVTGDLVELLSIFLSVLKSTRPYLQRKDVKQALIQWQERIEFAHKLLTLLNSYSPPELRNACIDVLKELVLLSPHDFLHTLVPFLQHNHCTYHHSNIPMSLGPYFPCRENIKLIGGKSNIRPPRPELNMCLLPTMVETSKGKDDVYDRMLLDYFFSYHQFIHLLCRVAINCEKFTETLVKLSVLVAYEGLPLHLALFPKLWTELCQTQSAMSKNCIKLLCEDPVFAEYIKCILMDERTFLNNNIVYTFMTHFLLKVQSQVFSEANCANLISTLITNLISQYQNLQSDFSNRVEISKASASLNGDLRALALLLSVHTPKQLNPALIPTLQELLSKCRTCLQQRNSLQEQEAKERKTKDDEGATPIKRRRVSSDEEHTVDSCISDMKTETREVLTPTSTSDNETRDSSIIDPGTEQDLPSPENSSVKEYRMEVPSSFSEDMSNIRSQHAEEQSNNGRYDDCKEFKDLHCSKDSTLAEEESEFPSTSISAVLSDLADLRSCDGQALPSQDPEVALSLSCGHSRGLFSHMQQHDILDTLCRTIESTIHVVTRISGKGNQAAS
Method in brief: (§1)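 HEK293T lysate in Tris/CHAPS/IGEPAL buffer with protease inhibitors (495 µg per sample) was given fragment at 200 µM or vehicle for 3 h, in triplicate. It then received Biotin-Ahx-Ub-VS at 0.5 µM final for 1 h. Labelled DUBs were NeutrAvidin-enriched, digested with LysC and trypsin, and run by diaPASEF LC-MS/MS. Values are average log2 fragment/vehicle ratios by unpaired t-test on global-median-normalised Spectronaut quantities of proteins with ≥2 unique peptides.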

USP36 = biological target: T1, USP36 (UniProt Q9P275)
T1 sequence (whole entry): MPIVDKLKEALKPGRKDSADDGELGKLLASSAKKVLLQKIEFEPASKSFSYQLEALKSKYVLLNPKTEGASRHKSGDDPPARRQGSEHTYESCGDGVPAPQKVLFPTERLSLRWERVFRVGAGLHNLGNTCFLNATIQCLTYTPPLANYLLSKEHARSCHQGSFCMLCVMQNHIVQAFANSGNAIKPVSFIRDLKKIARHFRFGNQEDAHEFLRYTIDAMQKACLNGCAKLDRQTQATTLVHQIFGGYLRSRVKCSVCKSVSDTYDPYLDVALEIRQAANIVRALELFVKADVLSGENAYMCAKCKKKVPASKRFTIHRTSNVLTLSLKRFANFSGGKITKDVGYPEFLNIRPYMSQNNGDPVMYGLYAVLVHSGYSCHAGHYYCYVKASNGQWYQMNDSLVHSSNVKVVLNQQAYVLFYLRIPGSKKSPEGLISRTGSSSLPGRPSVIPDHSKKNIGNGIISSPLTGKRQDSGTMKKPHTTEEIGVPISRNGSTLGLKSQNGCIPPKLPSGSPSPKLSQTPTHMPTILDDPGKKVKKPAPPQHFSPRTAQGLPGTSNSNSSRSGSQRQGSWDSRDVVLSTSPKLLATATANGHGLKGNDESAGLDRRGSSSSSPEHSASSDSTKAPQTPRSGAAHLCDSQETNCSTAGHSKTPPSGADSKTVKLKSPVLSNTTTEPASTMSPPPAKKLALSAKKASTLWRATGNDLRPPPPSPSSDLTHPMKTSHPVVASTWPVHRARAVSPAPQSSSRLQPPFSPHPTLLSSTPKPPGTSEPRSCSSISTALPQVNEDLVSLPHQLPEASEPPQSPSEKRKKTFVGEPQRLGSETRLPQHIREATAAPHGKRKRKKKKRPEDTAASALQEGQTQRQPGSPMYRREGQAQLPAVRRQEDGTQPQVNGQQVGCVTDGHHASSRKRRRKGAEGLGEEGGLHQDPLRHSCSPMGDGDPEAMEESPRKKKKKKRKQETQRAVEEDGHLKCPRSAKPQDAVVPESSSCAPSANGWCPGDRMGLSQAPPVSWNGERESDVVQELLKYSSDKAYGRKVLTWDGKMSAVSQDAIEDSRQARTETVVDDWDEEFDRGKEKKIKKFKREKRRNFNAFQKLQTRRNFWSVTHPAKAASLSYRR
Method in brief: as §1

USP38 = biological target: T2, USP38 (UniProt Q8NB14)
T2 sequence (whole entry): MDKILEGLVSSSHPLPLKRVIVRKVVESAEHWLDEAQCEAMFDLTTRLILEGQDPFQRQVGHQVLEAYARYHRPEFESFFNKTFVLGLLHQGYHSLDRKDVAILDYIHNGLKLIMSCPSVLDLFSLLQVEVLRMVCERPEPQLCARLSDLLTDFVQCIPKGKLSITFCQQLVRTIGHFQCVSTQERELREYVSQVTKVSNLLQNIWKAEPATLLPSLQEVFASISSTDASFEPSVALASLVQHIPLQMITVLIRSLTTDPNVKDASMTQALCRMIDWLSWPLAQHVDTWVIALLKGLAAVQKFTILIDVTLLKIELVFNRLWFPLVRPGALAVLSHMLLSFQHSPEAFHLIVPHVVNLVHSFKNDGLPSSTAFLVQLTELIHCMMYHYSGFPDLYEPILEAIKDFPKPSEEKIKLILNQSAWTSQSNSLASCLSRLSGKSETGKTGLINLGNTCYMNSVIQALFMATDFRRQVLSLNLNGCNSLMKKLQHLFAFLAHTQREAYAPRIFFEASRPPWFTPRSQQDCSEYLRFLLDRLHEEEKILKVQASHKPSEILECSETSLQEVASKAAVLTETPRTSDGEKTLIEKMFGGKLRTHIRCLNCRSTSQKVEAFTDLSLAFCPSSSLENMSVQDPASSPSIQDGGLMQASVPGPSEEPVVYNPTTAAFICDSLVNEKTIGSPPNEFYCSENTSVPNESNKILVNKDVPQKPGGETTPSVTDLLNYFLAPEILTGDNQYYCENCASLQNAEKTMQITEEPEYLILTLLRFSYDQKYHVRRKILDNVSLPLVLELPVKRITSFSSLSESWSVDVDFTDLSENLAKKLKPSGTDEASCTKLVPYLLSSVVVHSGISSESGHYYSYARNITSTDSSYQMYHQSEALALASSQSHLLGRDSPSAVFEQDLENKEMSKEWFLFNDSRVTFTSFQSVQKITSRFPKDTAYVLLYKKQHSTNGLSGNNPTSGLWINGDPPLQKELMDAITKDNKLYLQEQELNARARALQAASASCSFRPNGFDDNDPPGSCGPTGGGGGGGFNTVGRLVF
Method in brief: as §1

USP39 = biological target: T3, USP39 (UniProt Q53GS9)
T3 sequence (whole entry): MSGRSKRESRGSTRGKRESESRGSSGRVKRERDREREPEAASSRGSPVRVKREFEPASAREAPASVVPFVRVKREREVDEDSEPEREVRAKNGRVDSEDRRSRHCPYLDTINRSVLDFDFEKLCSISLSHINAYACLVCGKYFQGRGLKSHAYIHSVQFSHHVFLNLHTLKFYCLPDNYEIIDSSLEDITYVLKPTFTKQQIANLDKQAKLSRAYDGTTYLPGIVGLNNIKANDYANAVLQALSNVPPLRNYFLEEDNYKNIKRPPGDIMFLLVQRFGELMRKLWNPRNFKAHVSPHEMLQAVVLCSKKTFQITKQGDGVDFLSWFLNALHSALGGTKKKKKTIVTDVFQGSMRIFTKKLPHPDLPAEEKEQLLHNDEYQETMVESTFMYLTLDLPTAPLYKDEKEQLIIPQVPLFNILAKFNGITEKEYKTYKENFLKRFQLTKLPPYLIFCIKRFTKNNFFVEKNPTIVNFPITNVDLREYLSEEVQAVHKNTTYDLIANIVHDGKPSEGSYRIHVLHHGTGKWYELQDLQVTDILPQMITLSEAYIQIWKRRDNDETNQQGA
Method in brief: as §1

USP4 = biological target: T4, USP4 (UniProt Q13107)
T4 sequence (whole entry): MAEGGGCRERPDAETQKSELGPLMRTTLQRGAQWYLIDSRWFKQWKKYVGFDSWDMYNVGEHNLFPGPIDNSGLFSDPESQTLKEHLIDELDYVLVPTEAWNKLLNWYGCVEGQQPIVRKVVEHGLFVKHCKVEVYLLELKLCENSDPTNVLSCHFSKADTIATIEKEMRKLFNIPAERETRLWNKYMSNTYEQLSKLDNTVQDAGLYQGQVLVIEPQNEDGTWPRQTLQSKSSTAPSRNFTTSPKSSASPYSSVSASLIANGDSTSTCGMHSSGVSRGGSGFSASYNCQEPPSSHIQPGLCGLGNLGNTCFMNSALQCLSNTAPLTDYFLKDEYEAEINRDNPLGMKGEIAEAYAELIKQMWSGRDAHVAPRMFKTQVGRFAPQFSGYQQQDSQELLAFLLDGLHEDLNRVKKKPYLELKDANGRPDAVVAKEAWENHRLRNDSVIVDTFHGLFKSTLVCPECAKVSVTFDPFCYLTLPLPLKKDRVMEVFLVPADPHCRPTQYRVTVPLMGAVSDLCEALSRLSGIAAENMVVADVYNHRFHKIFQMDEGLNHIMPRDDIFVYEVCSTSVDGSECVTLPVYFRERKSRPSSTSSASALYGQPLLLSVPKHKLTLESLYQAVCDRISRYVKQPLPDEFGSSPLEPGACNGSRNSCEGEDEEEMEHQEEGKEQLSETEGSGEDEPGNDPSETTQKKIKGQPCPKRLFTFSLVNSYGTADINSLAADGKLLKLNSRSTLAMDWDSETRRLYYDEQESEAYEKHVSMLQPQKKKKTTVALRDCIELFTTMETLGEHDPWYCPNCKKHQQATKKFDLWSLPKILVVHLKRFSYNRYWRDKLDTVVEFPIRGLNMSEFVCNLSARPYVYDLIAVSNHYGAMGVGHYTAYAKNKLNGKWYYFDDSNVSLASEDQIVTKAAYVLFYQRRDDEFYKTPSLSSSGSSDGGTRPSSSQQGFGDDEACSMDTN
Method in brief: as §1

Measured: log2 ratio of Biotin-Ahx-Ub-VS probe labelling

O=C(CCl)N1CCC(=C(F)CO)C1
inactive: USP34 0.0842 | USP36 -0.125 | USP38 0.0909 | USP39 0.212 | USP4 0.218
